Experimental data published in PubChem BioAssay AID488890 (Southern Research Specialized Biocontainment Screening …, 2010).
Among all 320,000 compounds or so, about 1,300 (0.41%) were called active. Inconclusive results (about 3%) are left out. How the calls were made is not given here. Not all results are given here. Results with a measured potency or affinity are listed apart.

Assay: growth inhibition of non-replicating M. tuberculosis (AID 488890);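 further: plate controls were DMSO cells for no effect and high antibiotic wells for full effect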
Settings: Mycobacterium tuberculosis non-replicating, at 25 µM, stronger effect = higher value

| SMILES | inhibition [%] |
| --- | --- |
| O=C(Oc1c(-c2ccccc2)oc2ccccc2c1=O)c1ccccc1 | 26.1 |
| NC(=O)COc1c(-c2ccc(Br)o2)oc2ccccc2c1=O | -1.98 |
| N#Cc1c(OCC(=O)c2ccccc2)nc2c(c1-c1ccco1)CCc1ccccc1-2 | -14.7 |
| NC(=O)Cc1nc(-c2ccc(F)cc2)cs1 | 8.71 |
| Cc1ccc(NCC(=O)c2ccc([N+](=O)[O-])cc2)cc1 | 68 |
| Cc1ccc(C(=O)CNc2cccc([N+](=O)[O-])c2)cc1 | 11.3 |
| O=C(NC(=S)Nc1cccc(F)c1)c1cccc([N+](=O)[O-])c1 | 74 |
| O=C(CNc1cccc2ccccc12)c1ccc([N+](=O)[O-])cc1 | 73.1 |
| CCOC(=O)C1=C(C)N(CCCC(=O)O)C(=O)NC1c1ccccc1Cl (stereo unspecified) | 0.44 |
| CCOC(=O)C(C)/C(C)=N\Nc1ccc([N+](=O)[O-])cc1[N+](=O)[O-] (stereo unspecified) | -5.18 |
| CCCC1CC(c2csc(N)n2)CCO1 (stereo unspecified) | -0.79 |
| COc1ccc(OC)c(/C=C/C(=O)Oc2ccc(C(C)=O)cc2)c1 | 64.2 |
| O=C(Cn1c(SCC(=O)N2CCCc3ccccc32)nc2ccccc21)N1CCCC1 | -11.8 |
| O=C(NNC(=O)C1CCC1)c1ccc(Br)cc1 | 3.14 |
| O=C(NNC(=O)c1ccc(Br)cc1)c1ccncc1 | 41.7 |
| C/C(NC1CCCCC1)=C(/C#N)C(=O)NCCN1CCOCC1 | 1.64 |
| O=[N+]([O-])c1cnc(Nc2ccccc2)nc1Nc1ccccc1 | 0.51 |
| CC(=O)OCC(=O)Nc1ccc([N+](=O)[O-])cc1Cl | -21.2 |
| Cc1cc(O)c(NC(=O)c2cc([N+](=O)[O-])ccc2Cl)cc1C | 32.1 |
| CN(C)C(=O)Oc1ccc2ccccc2c1Cl | 5.7 |
| O=C(CSc1ccccc1F)NCCN1C(=O)CSC1=O | -0.52 |
| O=C(O)CN1C(c2ccccc2)=Nc2ccc(Br)cc2C1c1ccccc1 (stereo unspecified) | -0.36 |
| CCOC(=O)c1cc2c(ccc3ccccc32)oc1=O | 74.5 |
| O=C(O)c1cc2c(ccc3ccccc32)oc1=O | -4.26 |

| SMILES | inhibition [%] |
| --- | --- |
| Cc1cccc(OCC(=O)NCC(C)(C)N2CCOCC2)c1 | 5.72 |
| CCOC(=O)N1CCC(c2[nH][nH]c(=O)c2C)CC1 | -7.47 |
| CCCCn1c(=O)c(CCC(=O)OCC(=O)NC(C)c2ccccc2)nc2ccccc21 (stereo unspecified) | 55.8 |
| Cn1c(/C=C/c2ccccc2[N+](=O)[O-])nc2ccccc2c1=O | -6.23 |
| Cc1cccc(-n2c(/C=C/c3ccc([N+](=O)[O-])o3)nc3ccccc3c2=O)c1 | 28.4 |
| Cc1cc(=O)oc(C)c1C(=O)OCC(=O)c1ccc(Cl)cc1 | 72.7 |
| O=C(NCCCN1CCOCC1)c1cc2ccccc2o1 | -15.4 |
| O=C1C(c2ccncc2)=C(O)c2ccccc21 | 26.2 |
| Cc1ccc(C2=C(O)c3ccccc3C(=O)C2=O)cc1 | 71.2 |
| Cc1cccc(NC(=S)N2CCN(c3cc(C)ccc3C)CC2)c1 | -5.31 |
| O=c1[nH]c2ccccc2nc1-c1ccc(Cl)cc1 | -0.23 |
| O=c1[nH]c2ccccc2nc1-c1ccccc1 | -4.14 |
| CN(C)CC/C=C1/c2ccccc2Sc2ccc(Cl)cc21 | 75.6 |
| CN(C)CC/C=C1/c2cc(F)ccc2Sc2ccc(Cl)cc21 | 79.7 |
| Cc1ccc(OCC(=O)N/N=C2/SCC(=O)N2Cc2ccccc2)cc1 | 29.3 |
| CC(CN1CCN(C/C=C/c2ccccc2)CC1)c1ccccc1 (stereo unspecified) | 2.29 |
| COC(CNC(=O)c1cccnc1)OC | -3.72 |
| COC(CNC(=O)c1coc2nc3ccccc3nc12)OC | 5.54 |
| COc1ccc(Cl)cc1NC(=O)CN(C)C(=O)C12CC3CC(CC(Cl)(C3)C1)C2 | 41.4 |
| COc1cccc(NC(=O)CCC(=O)NCc2ccco2)c1 | -7.17 |
| CCOc1ccc(C(=O)NCc2cccs2)cc1 | 44.9 |
| O=C1c2ccc([N+](=O)[O-])cc2C(=O)N1c1ccc(Cl)cn1 | -16.1 |
| O=C1c2cccc3c([N+](=O)[O-])ccc(c23)C(=O)N1CCc1ccccn1 | 33.7 |
| CC(=O)Nc1cccc2c1C(=O)N(c1ccc(OC(C)=O)cc1)C2=O | 19 |

| SMILES | inhibition [%] |
| --- | --- |
| O=C1c2ccccc2C(=O)N1c1ccc(Cl)cn1 | 7.35 |
| Cc1ccc(N2C(=O)c3cccc4c([N+](=O)[O-])ccc(c34)C2=O)c2cccnc12 | 7.23 |
| O=C1c2cccc3cccc(c23)C(=O)N1c1ccccn1 | -12.3 |
| O=C1c2ccccc2C(=O)N1c1cc([N+](=O)[O-])ccn1 | 4.94 |
| Cc1ccc(C(=O)O)cc1N1C(=O)c2cccc3c([N+](=O)[O-])ccc(c23)C1=O | 3.01 |
| COc1ccc(CCN(C)C(=O)CSc2nnc(-c3ccco3)o2)cc1OC | -6.6 |
| C=CCn1c(SCC(=O)Nc2ccc(NC(=O)c3ccco3)c(OC)c2)nnc1-c1ccncc1 | 13.9 |
| Cc1ccccc1OCC(=O)NCCCNC(=O)c1cccnc1 | -5.91 |
| COc1cccc(-c2nnc(-c3ccco3)o2)c1 | 65.8 |
| Cc1cccc(Oc2ncnc(N)c2[N+](=O)[O-])c1C | 29.9 |
| Cc1ccccc1Oc1ncnc(N)c1[N+](=O)[O-] | 6.54 |
| Cc1ccccc1C(=O)NCC(=O)OCCCOC(=O)CNC(=O)c1ccccc1C | -9.69 |
| O=C1CN(C(=O)CNCc2ccccc2Cl)c2ccccc2N1 | 9.45 |
| Cc1ccc(-c2cc(-c3ccc(F)cc3)n[nH]2)c(O)c1 | -3.72 |
| CN(C)CCOC(=O)/C(=C/c1cn(C)c2ccccc12)NC(=O)c1ccccc1 | -4.57 |
| Cc1ccc(S(=O)(=O)CCC(=O)OCC(=O)c2ccc(C)c(C)c2)cc1 | 73.6 |
| Cc1ccc(C(=O)CCS(=O)(=O)c2ccc(F)cc2)cc1 | 69.2 |
| Cc1ccc(C)c(OCc2nnc(NC(=O)c3ccc4c(c3)OCO4)s2)c1 | 6.85 |
| O=C1NC2(CCC3(CC2)OCCO3)NN1c1ccccc1 | 14.8 |
| O=C1NC2(CCCCC2)NN1c1ccccc1 | 18.6 |
| O=C(O)Cc1ccc(Oc2ncc(C(F)(F)F)cc2Cl)cc1 | -16.8 |
| O=C(CCCc1nc(-c2ccccc2)no1)Nc1cccnc1 | 34.2 |
| Cc1cccc(-c2noc(CCCC(=O)Nc3cccnc3)n2)c1 | 32.7 |
| O=[N+]([O-])c1ccc2ncnc(Nc3ccc4c(c3)OCCO4)c2c1 | 21.4 |

| SMILES | inhibition [%] |
| --- | --- |
| CCOC(=O)c1sc2nc3n(c(=O)c2c1C)CCC3 | 1.86 |
| Cc1c(C(=O)OCc2ccc(F)cc2)sc2nc3n(c(=O)c12)CCC3 | 29.2 |
| N#Cc1cc(N)ccc1Sc1ccccc1 | 9.77 |
| COc1ccc(N2CCN(c3ccc(N)cc3C#N)CC2)cc1 | -1.74 |
| CS(=O)(=O)N(CC(=O)NCCC1=CCCCC1)c1ccc2c(c1)OCO2 | -1.16 |
| COc1ccc(-c2cc(C(=O)NCCN3CCOCC3)no2)cc1OC | -10.1 |
| CCCCC(=O)N1CCN(c2nc3ccc(F)cc3s2)CC1 | 50.8 |
| Cc1ccc2sc(N3CCN(C(=O)c4ccc([N+](=O)[O-])o4)CC3)nc2c1C | 68.9 |
| O=C(c1ccccc1)N1CCN(c2nc3ccc([N+](=O)[O-])cc3s2)CC1 | 24.5 |
| Cc1ccc(C)c2sc(N3CCN(C(=O)c4ccc([N+](=O)[O-])o4)CC3)nc12 | 77.8 |
| Cc1ccc(OCCC(=O)OCC(=O)NCc2ccccc2)cc1 | 30.8 |
| CC1(C(=O)CSc2ncn[nH]2)CCC(=O)O1 (stereo unspecified) | -3.75 |
| O=C(NC1CCCCC1)c1cc2ccccc2cc1O | 30.4 |
| O=C(NC1CC1)c1cc2ccccc2o1 | 6.17 |
| CCn1cc(C(=O)NC(C)C2CC3CCC2C3)cn1 (stereo unspecified) | 78.4 |
| CC(NC(=O)Cn1cnnn1)C12CC3CC(CC(C3)C1)C2 (stereo unspecified) | 2.51 |
| Cc1ccc(C2NC(=O)c3ccccc3O2)cc1 (stereo unspecified) | 9.75 |
| COc1ccc(NS(=O)(=O)c2ccc(N3CCCCC3)c(NC(=O)C(C)NC(N)=O)c2)cc1 (stereo unspecified) | 17.6 |
| CC/C(=N\NS(=O)(=O)c1ccc(C)cc1)c1ccco1 | -13.4 |
| COc1ccccc1OCCCCN1CCCCC1 | 7.51 |
| COc1ccccc1OCCOCCN1CCCC1 | -3.17 |
| COc1ccc(CC(=O)NC(C)(C)C)cc1S(=O)(=O)N1CCOCC1 | -3.56 |
| O=C(c1ccccc1)N1CCN(C(=O)c2cc3ccccc3o2)CC1 | -6.53 |
| O=C(c1ccc([N+](=O)[O-])cc1)N1CCc2ccccc2C1 | 39.6 |

| SMILES | inhibition [%] |
| --- | --- |
| O=C(c1ccc([N+](=O)[O-])o1)N1CCCCCC1 | 56.6 |
| COc1cc2c(cc1OC)CN(C(=O)c1ccc(OC)c([N+](=O)[O-])c1)CC2 | 2.12 |
| CC(=O)N1CCN(C(=O)c2cc3ccccc3o2)CC1 | 2.82 |
| O=C(c1ccccc1[N+](=O)[O-])N1CCc2ccccc2C1 | -4.71 |
| O=C(c1ccc([N+](=O)[O-])o1)N1CCOCC1 | 15.5 |
| COc1cc2c(cc1OC)CN(C(=O)c1ccc(Br)o1)CC2 | -1.97 |
| O=C(COC(=O)c1cncc(Br)c1)NCC1CCCO1 (stereo unspecified) | 4.18 |
| N#Cc1ccc(S(=O)(=O)N2CCC(C(=O)Nc3cccc(C(=O)NC4CC4)c3)CC2)cc1 | 4.79 |
| COC(=O)C1=C(C)N(C(C)C)C(=O)C1(NC(=O)C1CCCCC1)C(F)(F)F (stereo unspecified) | 7.64 |
| CCOc1ccc(C(NC(=O)CC)c2c(O)ccc3ccccc23)cc1 (stereo unspecified) | 22.7 |
| COc1ccc(N2CCOCC2)c(NC(=O)c2cccs2)c1 | -2.48 |
| CN1C[C@H](C(=O)NC2(C)OC3(O)[C@@H]4CCCN4C(=O)[C@H](Cc4ccccc4)N3C2=O)CC2c3cccc4[nH]cc(c34)C[C@H]21 (stereo partly specified) | 12.4 |
| CC1CCC(NC(=O)C2CC(O)CN2S(=O)(=O)c2ccc([N+](=O)[O-])cc2)CC1 (stereo unspecified) | 11.1 |
| O=C(Nc1ccccc1N1CCOCC1)c1ccc2ccccc2n1 | 32.1 |
| CSCCC(NC(=O)c1ccco1)C(=O)N1CCC(C(N)=O)CC1 (stereo unspecified) | -11.5 |
| COc1ccc(NC(=O)CN(C)C(=O)c2ccc3ccccc3n2)cc1 | -6.38 |
| O=C(Nc1cc(Cl)ncn1)c1ccccc1 | 5.29 |
| CCN(CC(=O)Nc1cccc(OC)c1)CC(=O)Nc1ccc(C)cc1Cl | 13.4 |
| O=C(Nc1ccc(Cl)cc1)C1CCCCN1S(=O)(=O)c1ccccc1 (stereo unspecified) | 10.3 |
| Cc1cc(C)c(C)c(OCC(=O)O/N=C(\N)c2ccccn2)c1 | 13 |
